Experimental data from PubChem BioAssay.
Results filed as inconclusive are left out. Active and inactive are the calls of the source.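 Rule for the calls, unless noted: active = inhibition above 54%, about 3 SD of non-fluorescent compounds; inactive = the rest.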

Legend:
[1] = rapamycin-like changes in RPL19A-GFP expression – cell-based, S. cerevisiae, multiplex flow cytometry, primary screen (AID 1862; in the data active = percent of DMSO control GFP below about 86%;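 note: lower values mimic rapamycin by blocking the RPL19A rise seen in DMSO cells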); details: S. cerevisiae RPL19A-GFP strain, flow cytometry fluorescence, 3 h; at 10 µM; stronger effect = lower value
[2] = TOR pathway GLN3 branch reporter MEP2-GFP changes – S. cerevisiae, multiplex flow cytometry, primary screen (AID 1867;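 active = GFP response, as percent of the DMSO control, above the screen-wide mean plus 3 SD, about 139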;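 note: median GFP channel fluorescence of barcode-gated MEP2-GFP cells measured by flow cytometry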); details: S. cerevisiae MEP2-GFP strain, 3 h, at 10 µM, stronger effect = higher value, 100% means same as DMSO wells
[3] = TOR pathway RTG branch CIT2 reporter changes – S. cerevisiae, GFP fusion, multiplex flow cytometry, primary screen (AID 1870;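 active = percent response above a set limit, the screen-wide mean plus 3 SD, cut at about 130% in these data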;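 note: barcoded CIT2-GFP strain pooled with four other GFP strains with rapamycin as positive control; median GFP fluorescence per well over plate mean of DMSO wells so 100% = DMSO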); details: S. cerevisiae CIT2-GFP expression, 3 h, at 10 µM, stronger effect = higher value
[4] = TOR pathway LAP4-GFP level changes – S. cerevisiae, multiplex flow cytometry, primary screen (AID 1873;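 active = GFP signal, as percent of the solvent control, above the screen mean plus 3 SD, about 149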); details: S. cerevisiae LAP4-GFP expression, 3 h, at 10 µM, stronger effect = higher value
[5] = yeast AGP1-GFP level changes, GLN3 branch – cell-based, multiplex flow cytometry, S. cerevisiae, primary screen (AID 1887;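 active = GFP signal above the screen-wide mean plus 3 SD, that is over about 124.5% of the solvent control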;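 note: AGP1-GFP fusion strain of S. cerevisiae within a five-strain barcoded multiplex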); details: 3 h, at 10 µM, stronger effect = higher value
[6] = hit retest on RPL19A-GFP reporter strain – cell-based, S. cerevisiae, flow cytometry, cherry picks, mother/daughter gates, confirmation (AID 2270;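 active = GFP response below 50% of the DMSO control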); details: 3 h, at 10 µM, stronger effect = lower value, 100 = same GFP as DMSO wells
[7] = yeast TOR pathway reporter LAP4-GFP change – cell-based, cherry picks, flow cytometry, mother/daughter gates, confirmation (AID 2271;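 active = GFP response above 150% of the DMSO control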;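 note: ratio of sample to DMSO plate mean so 100% equals DMSO level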); details: S. cerevisiae LAP4-GFP strain, 3 h, at 10 µM, stronger effect = higher value, 100 means same as DMSO control
[8] = TOR pathway reporter MEP2-GFP, retest of hits – S. cerevisiae, flow cytometry GFP, cherry picks, confirmation (AID 2272;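 active = GFP response above 150% of the DMSO control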;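 note: ratio of well signal to plate DMSO mean so 100% equals DMSO level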); details: S. cerevisiae MEP2-GFP strain, 3 h, at 10 µM, stronger effect = higher value
[9] = TOR pathway CIT2 reporter hit retest – S. cerevisiae, GFP fusion, cherry picks, mother/daughter gates, confirmation (AID 2274;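 active = GFP response above 150% of the DMSO level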); details: S. cerevisiae CIT2-GFP strain, flow cytometry, 3 h, at 10 µM, stronger effect = higher value
[10] = reduced mouse 2C T cell binding to pMHC/ICAM-1 vesicles – MLPCN validation set, flow cytometry, LFA-1/ICAM-1 modulator project, pilot screen (AID 2523;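 active = response below a set limit, under 55% cells CD8-positive and vesicle-bound, and CD8 cells' 90th-percentile brightness under 279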;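 for vesicle binding response: mean PE anti-B7-1 fluorescence of CD8+ cells relative to row control; 100% = QL9-loaded vesicles with DMSO vehicle in the same plate row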); details: 2C mouse CD8+ T cells, at 7 µM, stronger effect = lower value; double positive events: measured here: CD8+/vesicle+ event percentage
[11] = target: Integrin beta-1 (Homo sapiens) + Integrin alpha-4 (Homo sapiens) (UniProt P13612+P05556); assay: alpha4beta1 integrin LIBS antibody binding reduction – U937 cells, HUTS-21 mAb, flow cytometry, validation set, VLA-4 allosteric modulator project, pilot screen (AID 2674;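 active = inhibition above 50%, about 3 SD of the validation set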;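 note: antibody binding induced by the VLA-4 ligand LDV present at three times its Kd; 0% = LDV ligand with antibody and no compound and 100% = antibody without LDV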); details: HUTS-21 LIBS mAb binding, at 6.7 µM, stronger effect = higher value, binding induced by LDV ligand
[12] = calorie-restriction mimetic ROS inhibitors, yeast – validation compound set, pilot screen (AID 2706;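 active = superoxide response below 65% of plate, a cut near 3 SD across the whole screen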;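 note: yeast exposed to compound for one week at 30 degrees C before staining; 100% = mean of all compound wells on the same plate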); details: S. cerevisiae aging, superoxide DHE fluorescence; at 10 µM; stronger effect = lower value
[13] = target: Beta-adrenergic receptor kinase 1 (Homo sapiens) (UniProt P25098); assay: GRK2 binders displacing RNA aptamer, biochemical, validation, human GRK2, bead flow cytometry (AID 488806;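 active = aptamer binding inhibition above 30%, about 3 SD of noise from non-fluorescent compounds; inactive = inhibition at or below 30%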); details: bead-bound GRK2, FAM-aptamer displacement, at 10 µM, stronger effect = higher value
[14] = target: Beta-2 adrenergic receptor (Homo sapiens) (UniProt P07550); assay: agonist-induced loss of surface beta2AR – cell-based, FAP fluorogen, flow cytometry, validation set, pilot screen (AID 504459;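 active = percent response above 42, roughly 3 SD of non-fluorescent test compounds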;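 note: agonist-driven loss of surface beta2AR via internalization measured by FAP dye flow cytometry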); details: Am2.2-beta2AR cells, at 10 µM, stronger effect = higher value
[15] = target: AP-2 complex subunit beta (Homo sapiens) (UniProt P63010); assay: beta-arrestin/AP2 interaction blockers – biochemical, validation set, GST-AP2 beads, flow cytometry, pilot screen (AID 504541); details: FITC arrestin peptide, at 10 µM, stronger effect = higher value, AP2 beta2 appendage fragment, R879A mutant;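 note: AP2 carries R879A mutation and is captured from E. coli lysate; bead-bound FITC arrestin peptide fluorescence measuring arrestin peptide binding to AP2; 0% = DMSO wells and 100% = excess unlabeled arrestin peptide control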
[16] = cytosolic pH regulators acting via V-ATPase – S. cerevisiae, pHLuorin, HTS validation (AID 504600; in the data active = response above about 15%;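 note: plate controls were DMSO for no effect and reference compound for full effect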); details: V-ATPase proton transport, at 10 µM, stronger effect = higher value
[17] = system: anti-desmoglein-3 scFv antibody binding to human DSG3; assay: blockers of pathogenic pemphigus antibody–desmoglein-3 binding – biochemical, validation compound set, bead-based, flow cytometry, pilot screen (AID 588368;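 active = binding below the plate cutoff, the plate median minus 3 SD, with a reading above zero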;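 note: signal is the median channel fluorescence of bead-bound GFP antibody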); details: Protein G beads, DSG3-Fc, scFv-GFP binding, at 10 µM, stronger effect = lower value
[18] = Nile Red efflux blockade in pump-expressing yeast – validation compound set, multiplex, phenotypic, pilot screen (AID 588506;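 active = efflux inhibition above 0.42, the validation set average plus 4 SD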;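 note: Nile Red retained in cells so higher fluorescence means more efflux inhibition; 0 = negative control wells and 1 = enniatin B 25 µM full block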); details: S. cerevisiae pump-expressing triplex, Nile Red efflux flow cytometry; at 10 µM; stronger effect = higher value; the pumps come from Candida albicans
[19] = target: ATP-binding cassette sub-family B member 6 (Homo sapiens) (UniProt Q9NP58); assay: blockers of ABCB6-driven porphyrin uptake – K562-ABCB6 cells, flow cytometry, validation set, pilot screen (AID 588550;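 active = inhibition above the screen-wide mean plus 3 SD, about 51%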;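 note: 0% = DMSO wells and 100% = benzethonium chloride 70 µM positive control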); details: K562-ABCB6 porphyrin accumulation, 1 h, at 10 µM, stronger effect = higher value
[20] = AML differentiation inducers, ER-HoxA9 marrow cells – cell-based, GFP/MAC1 double positive, flow cytometry, validation set, primary screen (AID 588685;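 active = differentiation response of at least 50%, scaled between solvent and reference control, from cells with both markers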;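 note: compound exposure lasts four days before antibody staining and flow analysis; 0% = DMSO wells and 100% = 5 µM fulvestrant positive control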); details: stronger effect = higher value, normalized: vehicle 0, fulvestrant 100
[21] = measured here: daughter cell gate
[22] = measured here: mother cell gate
[23] = measured here: daughter cell gate response
[24] = measured here: mother cell gate response

Chain of AP-2 complex subunit beta (Homo sapiens) (P63010 whole entry, looked up, the tested form may be a part, one chain of several): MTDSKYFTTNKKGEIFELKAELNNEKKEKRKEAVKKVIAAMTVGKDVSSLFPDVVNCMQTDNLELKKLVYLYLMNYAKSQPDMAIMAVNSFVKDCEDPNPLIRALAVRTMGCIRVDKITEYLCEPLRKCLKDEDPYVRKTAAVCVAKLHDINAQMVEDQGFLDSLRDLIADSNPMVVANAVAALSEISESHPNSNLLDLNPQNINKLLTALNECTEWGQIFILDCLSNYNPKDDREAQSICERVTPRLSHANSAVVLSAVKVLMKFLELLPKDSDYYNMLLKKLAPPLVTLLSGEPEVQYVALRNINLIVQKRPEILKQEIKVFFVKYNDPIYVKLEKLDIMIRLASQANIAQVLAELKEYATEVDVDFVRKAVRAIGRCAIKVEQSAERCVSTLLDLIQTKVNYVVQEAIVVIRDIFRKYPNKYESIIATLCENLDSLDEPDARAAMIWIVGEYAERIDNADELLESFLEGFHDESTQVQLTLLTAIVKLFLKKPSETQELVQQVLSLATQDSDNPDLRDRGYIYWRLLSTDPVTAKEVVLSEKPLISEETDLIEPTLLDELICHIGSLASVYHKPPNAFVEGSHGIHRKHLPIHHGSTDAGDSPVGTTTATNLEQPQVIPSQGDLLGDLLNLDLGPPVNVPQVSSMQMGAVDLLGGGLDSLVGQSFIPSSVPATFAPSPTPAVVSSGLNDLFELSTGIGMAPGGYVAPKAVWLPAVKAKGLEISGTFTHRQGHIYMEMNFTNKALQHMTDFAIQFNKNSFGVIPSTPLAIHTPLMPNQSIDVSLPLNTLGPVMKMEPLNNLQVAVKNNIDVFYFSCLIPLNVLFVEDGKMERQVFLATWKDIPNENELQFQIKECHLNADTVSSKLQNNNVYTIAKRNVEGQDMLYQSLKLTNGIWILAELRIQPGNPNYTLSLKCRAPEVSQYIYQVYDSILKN
Chain of Integrin beta-1 (Homo sapiens) + Integrin alpha-4 (Homo sapiens) (P05556 whole entry, looked up): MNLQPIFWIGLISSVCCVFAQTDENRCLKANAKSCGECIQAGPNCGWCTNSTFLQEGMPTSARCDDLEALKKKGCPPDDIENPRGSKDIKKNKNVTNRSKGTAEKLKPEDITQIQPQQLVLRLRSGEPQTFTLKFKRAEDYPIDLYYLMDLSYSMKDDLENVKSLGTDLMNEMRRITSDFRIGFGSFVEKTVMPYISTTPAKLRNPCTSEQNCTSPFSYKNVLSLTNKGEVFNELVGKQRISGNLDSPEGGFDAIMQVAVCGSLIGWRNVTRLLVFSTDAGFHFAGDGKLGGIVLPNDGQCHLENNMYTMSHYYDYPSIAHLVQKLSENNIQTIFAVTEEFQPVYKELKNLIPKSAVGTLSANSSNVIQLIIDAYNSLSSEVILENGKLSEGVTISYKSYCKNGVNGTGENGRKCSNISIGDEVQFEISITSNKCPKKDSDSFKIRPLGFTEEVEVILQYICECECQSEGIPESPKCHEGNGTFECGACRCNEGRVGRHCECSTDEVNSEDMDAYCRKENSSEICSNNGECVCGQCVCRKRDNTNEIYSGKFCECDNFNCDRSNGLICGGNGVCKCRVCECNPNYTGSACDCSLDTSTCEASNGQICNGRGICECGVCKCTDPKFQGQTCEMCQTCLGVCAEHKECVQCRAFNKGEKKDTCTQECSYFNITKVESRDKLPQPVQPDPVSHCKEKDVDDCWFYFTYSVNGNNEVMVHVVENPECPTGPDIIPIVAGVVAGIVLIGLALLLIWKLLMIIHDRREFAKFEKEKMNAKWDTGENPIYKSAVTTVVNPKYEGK
Chain of Integrin beta-1 (Homo sapiens) + Integrin alpha-4 (Homo sapiens) (P13612 whole entry, looked up): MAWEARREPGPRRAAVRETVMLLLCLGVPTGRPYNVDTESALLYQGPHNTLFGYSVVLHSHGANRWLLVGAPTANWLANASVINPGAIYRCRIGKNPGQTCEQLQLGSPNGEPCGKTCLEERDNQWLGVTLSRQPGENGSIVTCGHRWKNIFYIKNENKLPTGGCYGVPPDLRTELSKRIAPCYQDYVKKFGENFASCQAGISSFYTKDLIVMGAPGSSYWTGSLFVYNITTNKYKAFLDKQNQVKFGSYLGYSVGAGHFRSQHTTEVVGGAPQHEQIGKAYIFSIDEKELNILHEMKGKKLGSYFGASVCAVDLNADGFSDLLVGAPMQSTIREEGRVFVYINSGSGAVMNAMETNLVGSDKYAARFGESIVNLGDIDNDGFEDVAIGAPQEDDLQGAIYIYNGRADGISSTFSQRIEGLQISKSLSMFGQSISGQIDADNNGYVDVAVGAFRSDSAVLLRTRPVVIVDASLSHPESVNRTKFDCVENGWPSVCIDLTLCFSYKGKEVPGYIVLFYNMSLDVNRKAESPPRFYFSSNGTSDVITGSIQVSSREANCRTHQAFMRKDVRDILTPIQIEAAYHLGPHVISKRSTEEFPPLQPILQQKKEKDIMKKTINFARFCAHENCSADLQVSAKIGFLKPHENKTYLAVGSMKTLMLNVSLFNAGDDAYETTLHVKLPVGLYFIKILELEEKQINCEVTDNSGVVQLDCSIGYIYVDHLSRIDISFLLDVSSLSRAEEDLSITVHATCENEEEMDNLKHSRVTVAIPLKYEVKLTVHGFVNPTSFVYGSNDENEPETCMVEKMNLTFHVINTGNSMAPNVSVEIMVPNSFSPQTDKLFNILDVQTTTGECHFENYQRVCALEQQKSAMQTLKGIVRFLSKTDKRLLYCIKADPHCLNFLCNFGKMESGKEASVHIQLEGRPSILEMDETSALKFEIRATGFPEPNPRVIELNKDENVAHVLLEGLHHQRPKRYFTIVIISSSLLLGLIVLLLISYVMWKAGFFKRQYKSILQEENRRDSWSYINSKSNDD
Chain of ATP-binding cassette sub-family B member 6 (Homo sapiens) (Q9NP58 whole entry, looked up): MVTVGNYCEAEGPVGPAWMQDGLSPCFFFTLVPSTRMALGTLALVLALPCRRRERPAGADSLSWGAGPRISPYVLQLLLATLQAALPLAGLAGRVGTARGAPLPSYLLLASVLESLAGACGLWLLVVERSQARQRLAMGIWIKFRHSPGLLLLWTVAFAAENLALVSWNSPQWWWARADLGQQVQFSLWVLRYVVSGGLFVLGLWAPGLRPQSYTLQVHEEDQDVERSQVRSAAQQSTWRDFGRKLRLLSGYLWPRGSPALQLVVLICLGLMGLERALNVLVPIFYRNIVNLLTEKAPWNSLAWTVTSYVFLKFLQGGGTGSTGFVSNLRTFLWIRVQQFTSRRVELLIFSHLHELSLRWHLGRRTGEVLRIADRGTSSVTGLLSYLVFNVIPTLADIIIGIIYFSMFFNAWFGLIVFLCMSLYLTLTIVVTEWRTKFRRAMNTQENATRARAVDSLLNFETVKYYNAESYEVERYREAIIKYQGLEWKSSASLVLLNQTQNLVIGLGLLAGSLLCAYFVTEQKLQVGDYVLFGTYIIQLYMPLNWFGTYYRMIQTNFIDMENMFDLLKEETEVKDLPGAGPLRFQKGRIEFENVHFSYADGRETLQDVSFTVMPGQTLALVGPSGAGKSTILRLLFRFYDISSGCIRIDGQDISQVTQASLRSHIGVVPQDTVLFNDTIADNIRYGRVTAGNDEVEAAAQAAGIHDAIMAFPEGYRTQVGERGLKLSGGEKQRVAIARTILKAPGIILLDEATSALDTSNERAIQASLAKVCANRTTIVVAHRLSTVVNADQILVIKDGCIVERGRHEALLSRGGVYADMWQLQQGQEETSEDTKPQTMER
Chain of Beta-adrenergic receptor kinase 1 (Homo sapiens) (P25098 whole entry, looked up): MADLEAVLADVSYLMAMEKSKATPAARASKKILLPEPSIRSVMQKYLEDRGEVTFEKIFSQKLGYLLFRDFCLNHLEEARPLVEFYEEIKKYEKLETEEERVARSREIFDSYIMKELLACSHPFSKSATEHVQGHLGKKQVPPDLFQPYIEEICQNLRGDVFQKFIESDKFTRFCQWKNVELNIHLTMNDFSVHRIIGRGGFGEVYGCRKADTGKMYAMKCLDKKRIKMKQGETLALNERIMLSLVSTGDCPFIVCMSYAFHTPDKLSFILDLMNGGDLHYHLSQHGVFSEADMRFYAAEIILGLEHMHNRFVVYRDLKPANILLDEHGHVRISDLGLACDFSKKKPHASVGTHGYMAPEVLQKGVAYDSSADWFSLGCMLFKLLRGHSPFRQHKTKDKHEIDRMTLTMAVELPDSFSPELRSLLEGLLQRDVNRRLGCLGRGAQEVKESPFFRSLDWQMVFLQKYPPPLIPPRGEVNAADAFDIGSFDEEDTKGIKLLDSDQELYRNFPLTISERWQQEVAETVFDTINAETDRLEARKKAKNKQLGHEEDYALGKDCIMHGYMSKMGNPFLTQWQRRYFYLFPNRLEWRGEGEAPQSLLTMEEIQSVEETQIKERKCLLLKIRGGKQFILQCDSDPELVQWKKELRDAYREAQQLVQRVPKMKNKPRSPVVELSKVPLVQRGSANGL
Chain of Beta-2 adrenergic receptor (Homo sapiens) (P07550 whole entry, looked up, the tested form may be a part): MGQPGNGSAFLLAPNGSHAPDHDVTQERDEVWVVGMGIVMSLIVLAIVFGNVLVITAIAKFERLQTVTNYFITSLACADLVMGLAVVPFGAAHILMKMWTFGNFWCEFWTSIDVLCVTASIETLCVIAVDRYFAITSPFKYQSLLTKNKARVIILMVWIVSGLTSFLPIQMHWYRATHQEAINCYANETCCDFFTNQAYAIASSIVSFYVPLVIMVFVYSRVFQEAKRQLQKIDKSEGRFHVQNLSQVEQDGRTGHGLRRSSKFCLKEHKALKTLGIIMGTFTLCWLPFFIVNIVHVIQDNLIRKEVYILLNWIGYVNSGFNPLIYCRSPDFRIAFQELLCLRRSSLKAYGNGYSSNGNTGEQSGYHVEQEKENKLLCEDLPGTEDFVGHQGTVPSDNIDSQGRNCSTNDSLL

COc1cccc(/C=C/C(=O)c2c(O)cc(C)oc2=O)c1O
90.2%: GFP response, % of DMSO [9, 22]
155%: GFP response relative to DMSO [7, 23]
99.1%: GFP response, % of DMSO [9, 21]
inactive: percent of DMSO control GFP [1] 104% | GFP response vs DMSO [2] 108% | percent response of DMSO control [3] 82.5% | GFP response, % of DMSO [5] 91.1% | GFP response vs DMSO [6] 101% | GFP response vs DMSO [8] 107% | GFP response, % of DMSO [9] 91.2% | vesicle binding response [10] 259% | inhibition [11] -3.16% | superoxide response (% of plate) [12] 80.7% | aptamer binding inhibition [13] 3% | response [14] 17.4% | inhibition [15] 10.4% | response [16] 2.77% | binding (% of control) [17] 104% | efflux inhibition (fraction of control) [18] 0.19 | inhibition [19] -4% | differentiation response [20] 5.6%
99.7%: GFP response vs DMSO [6, 22]
104%: GFP response vs DMSO [6, 21]
62.2%: double positive events [10]
175%: GFP response relative to DMSO [7, 24]
active: GFP response vs DMSO [4] 184% | GFP response relative to DMSO [7] 165%

CC(=O)c1ccc(CCCCCCCCCC(=O)O)s1
inactive: percent of DMSO control GFP [1] 98.6% | GFP response vs DMSO [2] 97.4% | percent response of DMSO control [3] 66.4% | GFP response, % of DMSO [5] 86.2% | GFP response vs DMSO [6] 99% | GFP response relative to DMSO [7] 108% | GFP response vs DMSO [8] 100% | GFP response, % of DMSO [9] 99.1% | vesicle binding response [10] 207% | inhibition [11] 13.2% | superoxide response (% of plate) [12] 117% | aptamer binding inhibition [13] -5% | response [14] 23.9% | inhibition [15] 26.2% | response [16] -3% | binding (% of control) [17] 99.3% | efflux inhibition (fraction of control) [18] 0.01 | inhibition [19] -2%
113%: GFP response relative to DMSO [7, 24]
111%: GFP response relative to DMSO [7, 23]
active: GFP response vs DMSO [4] 174% | differentiation response [20] 66.4%
98.5%: GFP response vs DMSO [6, 22]
96.7%: GFP response vs DMSO [6, 21]
93.2%: GFP response, % of DMSO [9, 21]
60%: double positive events [10]
101%: GFP response, % of DMSO [9, 22]

CC(=O)[C@@]1(O)CC[C@H]2[C@@H]3CCC4=CC(=O)CC[C@]4(C)[C@H]3[C@@H](O)C[C@@]21C
99.7%: GFP response vs DMSO [6, 22]
97.9%: GFP response relative to DMSO [7, 23]
94.5%: GFP response, % of DMSO [9, 22]
96.5%: GFP response relative to DMSO [7, 24]
98.3%: GFP response, % of DMSO [9, 21]
56.2%: double positive events [10]
99.3%: GFP response vs DMSO [6, 21]
inactive: percent of DMSO control GFP [1] 104% | GFP response vs DMSO [2] 95.9% | percent response of DMSO control [3] 94.9% | GFP response vs DMSO [4] 90.3% | GFP response, % of DMSO [5] 96.4% | GFP response vs DMSO [6] 99.3% | GFP response relative to DMSO [7] 97.7% | GFP response vs DMSO [8] 102% | GFP response, % of DMSO [9] 96.4% | vesicle binding response [10] 182% | inhibition [11] 12.8% | superoxide response (% of plate) [12] 89.3% | aptamer binding inhibition [13] 1% | inhibition [15] -12.8% | response [16] 4.15% | binding (% of control) [17] 100% | efflux inhibition (fraction of control) [18] -0.2 | inhibition [19] 10% | differentiation response [20] -3.43%

Cc1ccc2[nH]c3c(c2c1)CCNC3=O
103%: GFP response vs DMSO [6, 22]
106%: GFP response, % of DMSO [9, 21]
94.2%: GFP response relative to DMSO [7, 24]
114%: GFP response, % of DMSO [9, 22]
92.5%: GFP response relative to DMSO [7, 23]
57.6%: double positive events [10]
inactive: percent of DMSO control GFP [1] 99.1% | GFP response vs DMSO [2] 95.9% | percent response of DMSO control [3] 104% | GFP response vs DMSO [4] 91.3% | GFP response, % of DMSO [5] 98.7% | GFP response vs DMSO [6] 101% | GFP response relative to DMSO [7] 91.4% | GFP response vs DMSO [8] 100% | GFP response, % of DMSO [9] 111% | vesicle binding response [10] 187% | inhibition [11] 7.22% | superoxide response (% of plate) [12] 95% | aptamer binding inhibition [13] -2% | inhibition [15] -5.6% | response [16] -10.4% | binding (% of control) [17] 100% | efflux inhibition (fraction of control) [18] -0.2 | inhibition [19] 7% | differentiation response [20] -6.66%
100%: GFP response vs DMSO [6, 21]
